Experimental findings from PubChem BioAssay (NCI) are described below.

About 83,000 compounds went through this panel and 20% of them were active in at least one assay; those are over-represented in the sample as a whole.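 Activity criterion: percent growth below 10, measured after cells in 96-well plates were exposed to a single compound concentration for 48 hours.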 Unmarked numbers belong to inactive results. Active and inactive are the calls of the source.

Some test systems named below: HCT-15 colon; HT29 colon; SNB-75 CNS; SNB-19 CNS; PC-3 prostate; SK-MEL-5 melanoma; UACC-62 melanoma; SK-MEL-28 melanoma; SK-MEL-2 melanoma; EKVX NSCLC; SN12C renal; UO-31 renal; TK-10 renal; ACHN renal; CAKI-1 renal; A498 renal; CCRF-CEM leukemia; MOLT-4 leukemia; LOX IMVI melanoma; U251 CNS.
Common to all, as to assay: NCI-60 one-dose screen, 48 h (100 = growth as untreated, 0 = no growth, -100 = all killed)
Common to all, as to settings: 10 µM

Consider `COc1ccc2c3nc4cc(C)c(C)cc4nc3n(CCN(C)C)c2c1`, for which the growth is 1.95% (active) in the test on HCT-15 colon; 31.4% with HT29 colon; 21.5% in the test on SNB-75 CNS; 9.9% (active) in the test with SNB-19 CNS; 21.2% in the test on PC-3 prostate; -80.7% (active) with SK-MEL-5 melanoma. The growth was 3.37% (active) in the test on UACC-62 melanoma; -63.9% (active) in the test with SK-MEL-28 melanoma; -4.58% (active) in the test with SK-MEL-2 melanoma; 12.6% in the test on EKVX NSCLC; -15.6% (active) in the test with SN12C renal; -67.2% (active) in the test on UO-31 renal. Besides, the growth in the test on TK-10 renal was 15.6%; in the test with ACHN renal it was -64% (active); with CAKI-1 renal, -67.5% (active); with A498 renal it was 65.4%; with CCRF-CEM leukemia, 20.1%; with MOLT-4 leukemia, 4.84% (active).
As for `CCCCOc1ccc(Nc2nc3ccccc3nc2Nc2ccc(OCCCC)cc2)cc1`, the growth was 64.4% with HCT-15 colon; 73.7% in the test on HT29 colon; 89.5% with SNB-75 CNS; 84.1% with SNB-19 CNS; 59.7% in the test with PC-3 prostate; 96.3% with SK-MEL-5 melanoma. The growth was 90.6% in the test with UACC-62 melanoma; 102% with LOX IMVI melanoma; 109% in the test on SK-MEL-28 melanoma; 82.2% in the test on EKVX NSCLC; 95.9% in the test on SN12C renal; 85.3% in the test with UO-31 renal. Besides, the growth with TK-10 renal was 91.9%; in the test on ACHN renal, 97.7%; in the test on A498 renal, 105%; in the test with CCRF-CEM leukemia, 69.1%; in the test with MOLT-4 leukemia it was 68.3%.
Regarding `Cc1noc2c(Cc3ccccc3)nn(CC(=O)N/N=C/c3ccc(Cl)cc3)c(=O)c12`, the growth with HCT-15 colon is 86.3%; with HT29 colon, 65.8%; in the test on SNB-75 CNS it was -3.5% (active); in the test with SNB-19 CNS, 71.3%; in the test with PC-3 prostate it was 76.4%; in the test on SK-MEL-5 melanoma it was 85.5%. Further, the growth in the test on UACC-62 melanoma is 92.9%; in the test with LOX IMVI melanoma, 48.7%; with SK-MEL-28 melanoma it was 104%; in the test on SK-MEL-2 melanoma it was 94.3%; with EKVX NSCLC, 72.9%; with SN12C renal, 7.85% (active). Further, the growth in the test on UO-31 renal was -40.5% (active); in the test with TK-10 renal, 4.87% (active); in the test on ACHN renal, -16.5% (active); in the test on CAKI-1 renal it was 38.5%; with A498 renal it was -58.1% (active); in the test on CCRF-CEM leukemia, 97.3%. In addition, the growth in the test on MOLT-4 leukemia is 102%.
In the case of `COc1ccccc1[C@H]1C(C(=O)c2ccc(Cl)cc2)C2(N[C@@H]1c1ccccc1)C(=O)Nc1ccccc12` (stereo not given in full), the growth was -18.7% (active) in the test with HCT-15 colon; -53.1% (active) in the test with HT29 colon; 55.6% in the test with SNB-75 CNS; 13.7% in the test on SNB-19 CNS; 5.37% (active) with PC-3 prostate; -87.2% (active) with SK-MEL-5 melanoma. For the same compound, the growth is -74.9% (active) in the test with UACC-62 melanoma; -97.3% (active) in the test on LOX IMVI melanoma; -36.6% (active) in the test on SK-MEL-28 melanoma; -85.9% (active) in the test on SK-MEL-2 melanoma; 3.23% (active) in the test on EKVX NSCLC; -89% (active) in the test on SN12C renal. For the same compound, the growth with UO-31 renal was 1.13% (active); with TK-10 renal, 8.59% (active); in the test with ACHN renal, -3.58% (active); in the test on CAKI-1 renal it was 4.17% (active); with A498 renal it was -19.2% (active); with CCRF-CEM leukemia it was 4.07% (active). In addition, the growth in the test on MOLT-4 leukemia was -17.7% (active).
Turning to `C=C1CCC2C3(C)COC(c4c(F)cccc4F)OC3CCC2(C)C1CC(O)C1=CCOC1=O` (stereo not given), the growth in the test on HCT-15 colon is 18.3%; with HT29 colon it was 23%; in the test on SNB-75 CNS, 45.1%; with SNB-19 CNS, 86.2%; with U251 CNS it was 69.1%; in the test on PC-3 prostate, 41%. For the same compound, the growth with SK-MEL-5 melanoma is 68.2%; with UACC-62 melanoma, 79.7%; in the test on SK-MEL-2 melanoma, 52.4%; in the test with EKVX NSCLC it was 85.7%; with SN12C renal it was 34.9%; in the test with UO-31 renal it was 50%. The growth in the test with TK-10 renal was 105%; in the test with ACHN renal, 3.02% (active); with CAKI-1 renal it was 72.5%; with A498 renal it was 134%; with CCRF-CEM leukemia, 17.7%; in the test on MOLT-4 leukemia, 53.7%.
As for `CC1=C2C(=C[C@@](C)(CO)[C@@H]2O)/C(=N\N)[C@](C)(O)C12CC2`, the growth in the test with HCT-15 colon is -17.1% (active); in the test with HT29 colon, -11% (active); in the test with SNB-19 CNS, -16% (active); in the test with U251 CNS, 12%; in the test with PC-3 prostate, 6.9% (active); in the test on SK-MEL-5 melanoma, -61.1% (active). Besides, the growth in the test with UACC-62 melanoma is -81.7% (active); in the test on LOX IMVI melanoma it was -64.3% (active); with SK-MEL-28 melanoma, -67.2% (active); in the test with SK-MEL-2 melanoma, -100% (active); in the test with EKVX NSCLC it was -44.2% (active); in the test with SN12C renal, 0.386% (active). Also, the growth was -29.2% (active) in the test with UO-31 renal; 1.74% (active) in the test on TK-10 renal; -18.6% (active) with ACHN renal; 1.03% (active) with CAKI-1 renal; -27.8% (active) in the test on A498 renal; 18.8% in the test with CCRF-CEM leukemia. The growth with MOLT-4 leukemia was 3.48% (active).
As to `CCN(CC)CCOc1ccc(C(=C(C)c2ccccc2)c2ccc(OCCN(CC)CC)cc2)cc1`, the growth was -31.2% (active) with HCT-15 colon; -57.6% (active) in the test on HT29 colon; 9.06% (active) in the test on SNB-19 CNS; -21.8% (active) in the test with U251 CNS; 22.7% in the test with PC-3 prostate; -100% (active) with SK-MEL-5 melanoma. For the same compound, the growth is -86.5% (active) with UACC-62 melanoma; -98.8% (active) with LOX IMVI melanoma; -96.5% (active) in the test on SK-MEL-28 melanoma; 35.3% in the test on EKVX NSCLC; 56.9% with SN12C renal; -9.31% (active) with TK-10 renal. For the same compound, the growth with ACHN renal is -13.3% (active); in the test on CAKI-1 renal it was 8.81% (active); in the test on A498 renal, 78.5%; with CCRF-CEM leukemia it was -27.2% (active).
`NC(=Nc1ccc(OCCCCCCCCn2ccnn2)cc1)c1ccccc1`: the growth is 15.8% in the test on HCT-15 colon; 61.2% in the test on SNB-75 CNS; 41.7% in the test on SNB-19 CNS; 12.2% in the test on U251 CNS; 35.8% in the test with PC-3 prostate; 41.8% in the test with UACC-62 melanoma. The growth in the test on LOX IMVI melanoma was 26.6%; with SK-MEL-28 melanoma it was 49.2%; in the test with SK-MEL-2 melanoma, 14.8%; with EKVX NSCLC, 42.7%; in the test on SN12C renal it was 32.3%; in the test with UO-31 renal, 40.7%. For the same compound, the growth in the test with TK-10 renal is 70.9%; in the test with ACHN renal, 34.4%; in the test with CAKI-1 renal, 37.9%; in the test with A498 renal it was 98.1%; in the test on CCRF-CEM leukemia it was 15.6%.
Consider `O=C(CS(=O)(=O)c1oc(-c2ccc(Cl)cc2)nc1S(=O)(=O)c1ccccc1)N1CCCC1`, for which the growth in the test with HCT-15 colon is -89.3% (active); with HT29 colon, -40.6% (active); in the test on SNB-19 CNS it was 80.9%; in the test with PC-3 prostate, 78.8%; with SK-MEL-5 melanoma, 84.2%; in the test on UACC-62 melanoma, 47.5%. The growth with LOX IMVI melanoma was -100% (active); with SK-MEL-28 melanoma, -100% (active); in the test with SK-MEL-2 melanoma it was 82.8%; in the test with EKVX NSCLC, 74.9%; in the test on SN12C renal, -26.2% (active); with UO-31 renal, -100% (active). Further, the growth was -94.5% (active) with TK-10 renal; -100% (active) in the test with ACHN renal; -98.7% (active) with CAKI-1 renal; 110% with A498 renal; -45% (active) in the test with CCRF-CEM leukemia.
